Only a selection was taken, and hits are over-represented in it overall.
Cycloheximide cs = counter-screen hit for Shiga toxin inhibitors, cycloheximide; cell reporter, cycloheximide protein synthesis inhibition counterscreen; max response, %; actives 12% (n = 300,000); in the data active = max response mostly above about 13%, no sharp cut-off; inactive = mostly below about 14%; note: read at 38.3 µM for the half of the compounds with a filed dose; 0% is about no effect
Shiga inhibitor = Shiga toxin inhibition | Vero cells, Shiga toxin protein synthesis inhibition reporter | inhibition, % at 38.7 µM | actives 9.2% (n = 290,000) | AID 2315; in the data active = inhibition mostly above about 28%, no sharp cut-off; inactive = mostly below about 43%; note: 0% is about no effect
AmpC detergent = inhibitors of E. coli AmpC beta-lactamase with detergent | P00811 | AmpC hydrolysis of nitrocefin, absorbance 480 nm, 0.01% Triton | Potency, µM (highest dose often 114 µM), inactives show top-dose activity change, negative = inhibition, usual class: inhibitors | actives 0.041% (n = 370,000);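 note: potency is the fitted concentration of half-maximal effect; 0% = no-compound wells and -100% = no-enzyme wells; nearly all actives have a fitted effect of over 25% in size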
Target sequence (P00811 whole entry, looked up): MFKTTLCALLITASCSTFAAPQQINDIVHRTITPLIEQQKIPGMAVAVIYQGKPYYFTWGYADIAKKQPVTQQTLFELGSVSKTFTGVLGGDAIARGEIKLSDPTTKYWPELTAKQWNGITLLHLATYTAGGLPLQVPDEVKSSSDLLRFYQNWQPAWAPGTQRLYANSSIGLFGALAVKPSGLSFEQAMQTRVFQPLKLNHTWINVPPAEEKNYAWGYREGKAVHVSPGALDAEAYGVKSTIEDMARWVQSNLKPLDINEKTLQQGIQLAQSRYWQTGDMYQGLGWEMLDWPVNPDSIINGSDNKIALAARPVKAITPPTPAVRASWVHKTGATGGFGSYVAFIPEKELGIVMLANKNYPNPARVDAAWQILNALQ
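AmpC (5.3 nM in the dispensed reagent) in 20 mM phosphate pH 7.0 with 0.01% (detergent screen) or 0.0001% Triton X-100 was preincubated with compounds for 15 min at room temperature. Nitrocefin was then added from an 800 uM solution, and hydrolysis was followed at 480 nm.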
NS1 function inh = influenza NS1 inhibition. Potency, µM (doses to about 46.1 µM), without a hit: top-dose activity, positive = more growth. actives 0.4% (n = 270,000). AID 2326; calls by dose curve; note: potency is the fitted concentration of half-maximal effect; actives are rising curves; nearly all actives have a fitted effect of over 50% in size
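Compounds were scored for reversing the slow growth caused by influenza A NS1 in S. cerevisiae, measured by optical density at 600 nm. Assay medium contained 2% galactose at pH 6.0; NS1-free yeast of the same strain were the positive control.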
AmpC inh no detg = AmpC beta-lactamase inhibition without detergent | actives 0.52% (n = 330,000) | Potency, µM (top dose mostly 57.1 µM), for inactives: top-dose activity change, negative = inhibition, hits mostly inhibitors | AID 485341 | AmpC nitrocefin hydrolysis, absorbance 480 nm, 0.0001% Triton | P00811;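 note: potency is the fitted concentration of half-maximal effect; plate controls were no compound for no effect and no enzyme for full effect; nearly all actives have a fitted effect of over 20% in size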
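AmpC (5.3 nM in the dispensed reagent) in 20 mM phosphate pH 7.0 with 0.01% (detergent screen) or 0.0001% Triton X-100 was preincubated with compounds for 15 min at room temperature. Nitrocefin was then added from an 800 uM solution, and hydrolysis was followed at 480 nm.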
Active calls of the source: *; [ ] = dose if it differs, or a comment. Unless noted, calls come from the whole dose curve; as a rule, active = well fitted curve in the direction sought with a large enough effect; inconclusive = small, poorly fitted or top-dose-only effect, or another doubt; inactive = no such curve, though single readings can be large; an effect the other way counts as inactive or inconclusive.

What do the screens show for `Cc1cccc(CC(C)NC(=O)CCc2nnc(-c3ccccc3)o2)n1` (stereo not drawn)?
Cycloheximide cs: 13*; Shiga inhibitor: 22; AmpC detergent: -5%; NS1 function inh: 0%; AmpC inh no detg: 11%

Results for COc1ccc(Cc2nc3ccc(C(=O)N4C[C@@H](C)O[C@@H](C)C4)cc3o2)cc1OC ?
Cycloheximide cs: 44*; Shiga inhibitor: 62*; AmpC detergent: 2%; NS1 function inh: 1%; AmpC inh no detg: 90%

What do the screens show for `C/C(=N\NC(=O)c1cc(O)cc(O)c1)c1ccc(NC(=O)Cc2ccccc2)cc1`?
Cycloheximide cs: 22*; Shiga inhibitor: 70*; AmpC detergent: -7%; NS1 function inh: -11%; AmpC inh no detg: -22%

How did Cc1ccn2cc(-c3ccc(NS(=O)(=O)c4ccccc4)cc3)nc2c1 do in these assays?
Cycloheximide cs: 16; Shiga inhibitor: 13*; AmpC detergent: 0%; NS1 function inh: 3%; AmpC inh no detg: -33%

How did COC(=O)c1ccc(NC(=O)c2ccc3nsnc3c2)cc1 do in these assays?
Cycloheximide cs: 1; Shiga inhibitor: 25; AmpC detergent: -6%; NS1 function inh: -9%; AmpC inh no detg: -27%

Results for O=C(CSc1nc2ccccc2o1)Nc1ccccc1N1CCOCC1 ?
Cycloheximide cs: 0; Shiga inhibitor: 24; AmpC detergent: 8%; NS1 function inh: -6%; AmpC inh no detg: -7%

Results for O=C(Nc1ccc(F)cc1F)c1ccc2ncsc2c1 ?
Cycloheximide cs: 63*; Shiga inhibitor: 97*; AmpC detergent: -5%; NS1 function inh: -20%; AmpC inh no detg: -27%

What do the screens show for `O=C(NC1C(=O)NNC1c1ccccc1)c1ccccc1` (stereo not drawn)?
Cycloheximide cs: 21*; Shiga inhibitor: 116*; AmpC detergent: -10%; NS1 function inh: 6%; AmpC inh no detg: -23%

How did CC(=O)Nc1c(C)nn(-c2ccccc2)c1N1CCC(C(=O)Nc2ccccc2F)CC1 do in these assays?
AmpC detergent: 0%

Results for CC(=O)Nc1ccc(C(=O)OCC(=O)c2cccc([N+](=O)[O-])c2)cc1 ?
Cycloheximide cs: 3; Shiga inhibitor: -11; AmpC detergent: -9%; NS1 function inh: 7%; AmpC inh no detg: -18%

How did CC(=O)COc1ccc2c(c1C)O/C(=C\c1ccco1)C2=O do in these assays?
Cycloheximide cs: 82*; Shiga inhibitor: 127*; AmpC detergent: 10%; NS1 function inh: -1%; AmpC inh no detg: 47%

How did CN1CCN(/C=N/c2sc3c(c2C#N)CCCCC3)CC1 do in these assays?
Cycloheximide cs: 46*; Shiga inhibitor: 89*; AmpC detergent: 2%; NS1 function inh: 1%; AmpC inh no detg: 97%

How did COc1ccc(/C=C2\SC(=O)N(CCNC(=O)C3CC4C=CC3C4)C2=O)cc1 (stereo not drawn) do in these assays?
Cycloheximide cs: 58*; Shiga inhibitor: 101*; AmpC detergent: 3%; NS1 function inh: -3%; AmpC inh no detg: -4%

How did CCc1ncc(C(=O)c2ccc(OC)cc2)n1C do in these assays?
Cycloheximide cs: 14*; Shiga inhibitor: 9; AmpC detergent: inconclusive; NS1 function inh: 4%; AmpC inh no detg: -4%

Results for CCN(CC)c1ccc(N=Nc2ncn[nH]2)cc1 ?
Cycloheximide cs: 34*; Shiga inhibitor: 124*; AmpC detergent: -3%; AmpC inh no detg: -22%

Results for CC(C#N)Sc1ccc(S(=O)(=O)N2CCCC2)cn1 (stereo not drawn) ?
AmpC detergent: -6%; AmpC inh no detg: -12%

How did CCOc1ccc(NC(=O)c2ccc(-c3csc(C)n3)cc2)cc1 do in these assays?
Cycloheximide cs: 8; Shiga inhibitor: 11; AmpC detergent: 1%; NS1 function inh: inconclusive; AmpC inh no detg: -36%

How did COc1ccc([C@H]2CC(=O)C=C(c3cc(C=O)ccc3OC)C2)cc1 do in these assays?
AmpC detergent: -6%; AmpC inh no detg: 1%

What do the screens show for `CCC(NC(=O)c1ccccc1NC(=O)c1ccco1)C(=O)NC1CCCCC1` (stereo not drawn)?
Cycloheximide cs: 22*; Shiga inhibitor: -17; AmpC detergent: 0%; NS1 function inh: 4%; AmpC inh no detg: -12%

How did CC(NC(=O)Cn1ncc(Cl)c(Cl)c1=O)C12CC3CC(CC(C3)C1)C2 (stereo not drawn) do in these assays?
Cycloheximide cs: -8; Shiga inhibitor: -21; AmpC detergent: -7%; NS1 function inh: -15%; AmpC inh no detg: -23%

How did COc1ccc(N2CC(NC(=O)c3ccco3)CC2=O)cc1OC (stereo not drawn) do in these assays?
AmpC detergent: -7%

How did Cc1c(C(=O)/C=C/c2cccs2)oc2ccc(F)cc12 do in these assays?
Cycloheximide cs: 36*; Shiga inhibitor: 73*; AmpC detergent: -4%; NS1 function inh: -11%; AmpC inh no detg: -39%

How did CN(C)S(=O)(=O)N1CCC(Oc2cccc(C(=O)NC3CCCCC3)c2)CC1 do in these assays?
Cycloheximide cs: 28; Shiga inhibitor: 24; AmpC detergent: 2%; NS1 function inh: -10%; AmpC inh no detg: 26%

How did N/C(=N\OS(=O)(=O)c1ccc2ccccc2c1)c1ccccn1 do in these assays?
Cycloheximide cs: 6; Shiga inhibitor: 16; AmpC detergent: -11%; AmpC inh no detg: 4%[11.4 µM]

Results for CCNC(=O)COC(=O)c1cc(-c2ccco2)nc2ccccc12 ?
Cycloheximide cs: 10; Shiga inhibitor: 9; AmpC detergent: 0%; NS1 function inh: 5%; AmpC inh no detg: -22%

What do the screens show for `N#Cc1c(-c2ccc3c(c2)OCO3)csc1N`?
Cycloheximide cs: 28*; Shiga inhibitor: 83*; AmpC detergent: -7%; NS1 function inh: -31%; AmpC inh no detg: -55%

How did COC(=O)CCCC(=O)N1CCC(n2nccc2NC(=O)CCOc2ccccc2)CC1 do in these assays?
Cycloheximide cs: 21*; Shiga inhibitor: 34; AmpC detergent: inconclusive; NS1 function inh: -3%; AmpC inh no detg: 3%

What do the screens show for `CCN(c1cccc(C)c1)S(=O)(=O)c1cc(CN2C(=O)c3cccnc3C2=O)ccc1OC`?
Cycloheximide cs: 19*; Shiga inhibitor: 92*; AmpC detergent: 3%; NS1 function inh: -29%; AmpC inh no detg: 59%

What do the screens show for `CN1CCN(c2ccccc2NC(=O)c2sc3ccccc3c2Cl)CC1`?
Cycloheximide cs: -4; Shiga inhibitor: 26; AmpC detergent: inconclusive; AmpC inh no detg: -5%

How did O=C(CSc1nnc(-c2ccc(Cl)cc2)o1)N1CCOCC1 do in these assays?
Cycloheximide cs: 53*; Shiga inhibitor: 81*; AmpC detergent: -6%; NS1 function inh: 2%; AmpC inh no detg: 12%

What do the screens show for `CCSCc1nc2ccccn2c1Br`?
Cycloheximide cs: 16; Shiga inhibitor: -5; AmpC detergent: -1%; AmpC inh no detg: 8%

Results for CCN(C(=O)COC(=O)COc1ccc(Cl)c(C)c1)C1CCS(=O)(=O)C1 (stereo not drawn) ?
AmpC detergent: inconclusive; AmpC inh no detg: 41%
